Assay outcomes: PubChem, several laboratories
VHR inh abs: VHR1 phosphatase inhibitors, primary screen, biochemical, absorbance, uHTS; AID 1654, 2009; 290,000 tested, 0.52% active; recombinant VHR phosphatase, pNPP absorbance; Dual specificity protein phosphatase 3 (Homo sapiens), P51452; inhibition, % at 13.3 µM; in the data active = inhibition above about 50%
3CLpro inhibitor: SARS-CoV 3CLpro protease inhibitors, primary screen, biochemical, quenched FRET | Replicase polyprotein 1ab (Severe acute respiratory syndrome coronavirus), P0C6X7 | recombinant SARS-CoV 3CLpro, quenched FRET peptide cleavage | inhibition, % at 6 µM | 290,000 tested, 0.14% active | AID 1706, 2009; in the data active = inhibition above about 12%
TcdB GH inh: TcdB glycohydrolase inhibitors, primary screen, biochemical, single point, plate reader; TcdB glycohydrolase enzymatic assay; 350,000 tested, 0.24% active; inhibition, % at 9.99 µM; Toxin B (Clostridioides difficile), P18177; in the data active = inhibition above about 10%
Vc quorum ag: inducers of Vibrio cholerae quorum light production without autoinducers, primary screen, BH1578 luxS cqsA deficient, single point. V. cholerae BH1578 lux reporter, luminescence, 6 h. AID 588436, 2011. activation, % at 18.7 µM. 350,000 tested, 0.16% active; in the data active = activation mostly above about 9.7%, no sharp cut-off
CCHF vOTU inh-1: CCHFV vOTU protease inhibitors, primary screen, biochemical, Pep-AMC substrate, fluorescence | 370,000 tested, 0.55% active | inhibition, % at 11.5 µM | Crimean-Congo hemorrhagic fever virus L polyprotein viral ovarian tumor (vOTU) protease …; note: 0% = vehicle wells with enzyme and 100% = no enzyme wells
PriA SSB inh: inhibitors of Klebsiella pneumoniae PriA binding to SSB C-terminal tail, primary screen, biochemical, AlphaScreen; PriA–SSB C-terminal tail interaction (Klebsiella pneumoniae); AID 1272365, 2023; 430,000 tested, 0.6% active; inhibition, % at 33 µM; AlphaScreen SSBct-PriA binding, biotinylated peptide; in the data active = inhibition mostly above about 37%, no sharp cut-off; inactive = mostly below about 20%;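 note: plate controls were negative control peptide for no effect and reference peptide for full effect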
CCHF vOTU inh-2: CCHFV vOTU protease inhibitors, confirmation, biochemical, Pep-AMC substrate, fluorescence; shares compounds with CCHF vOTU inh-1; Recombinant CCHFV vOTU; inhibition, % at 11.5 µM; 1,900 tested, 17% active
Starred values were filed as active, the others as inactive; i = inactive; / = no result given. This is a sample that favours compounds with a hit; in the whole collection about 1.3% have one here. Cut-off read from the data, not from the text of the source, unless noted: active = inhibition above about 30%; inactive = the rest.

SMILES | VHR inh abs | 3CLpro inhibitor | TcdB GH inh | Vc quorum ag | CCHF vOTU inh-1 | PriA SSB inh | CCHF vOTU inh-2
CN(C(=O)COc1ccc(Br)cc1Br)C1CCS(=O)(=O)C1 (stereo unspecified) | / | / | / | / | / | -5 | /
O=C(CSc1nnc2scc(-c3ccccc3)n12)c1ccc(Oc2ccccc2)cc1 | / | / | / | / | / | -6 | /
O=C1CC(NCc2ccncc2)C(=O)N1c1ccccc1 (stereo unspecified) | -16 | -4 | / | i | 35* | -14 | -9
CCC(CC)C(=O)NCC(c1ccsc1)N1CCCCCC1 (stereo unspecified) | / | / | / | / | / | -7 | /
CN(C)c1ccc(C=c2c3cc([N+](=O)[O-])ccc3n3c2cc(-c2ccccc2)[n+]3C)cc1 | / | / | 0 | / | 40* | 6 | 11
Cn1nc2c(c1NC(=O)c1ccc([N+](=O)[O-])o1)CCC2 | / | / | / | / | / | -4 | /
O=C(CCSc1ccccc1)NCCOc1ccc2nnc(-c3ccc(F)cc3)n2n1 | / | / | / | / | / | -19 | /
CCCCCCCCN1C(=O)[C@H](CC(=O)NCc2cccs2)C[C@@]2(C(=O)OCC)CCCC=C12 | / | / | 1 | / | 31* | / | 14
O=C(NC1=C(Nc2ccc(Cl)cc2)C(=O)c2ccccc2C1=O)c1ccccc1 | 11 | 1 | 0 | 0 | 18 | 11 | /
CN(C1=C(NC(=O)c2ccc(Cl)cc2)C(=O)c2ccccc2C1=O)c1ccccc1 | -21 | 2 | / | 0 | 45* | 104 | 14
CCC(NC(=O)c1ccc2c(ccn2Cc2cccc(-c3ccc(C(=O)O)cc3)c2)c1)c1ccccc1 (stereo unspecified) | / | / | / | / | 32* | / | -2
COC1CCN(C(=O)c2ccc(OC3CCN(CCc4ccccc4)CC3)cc2)CC1 | 30 | -2 | 0 | 0 | 2 | -5 | /
COc1ccccc1/C=C1\SC(=S)N(NS(=O)(=O)c2ccc(C)cc2)C1=O | 10 | 4 | 2 | i | 36* | -1 | 1
Cn1cnnc1SCCNC(=O)c1ncc(-c2ccc(F)cc2)o1 | / | / | / | / | / | -6 | /
O=C(CSc1nnc(CCc2nc3ccccc3[nH]2)o1)NCCn1nc(-c2ccco2)ccc1=O | / | / | / | / | / | -16 | /
CC(C)Oc1ccc(S(=O)(=O)N2CCOCC2)cc1NC(=O)CN1C(=O)c2ccccc2C1=O | / | / | 1 | i | 36* | -4 | -20
O=C1C(Cl)=C(Nc2ccc3cn[nH]c3c2)C(=O)c2ccccc21 | 15 | 6 | -3 | i | 87* | 10 | 80*
CC(=O)OCC(=O)[C@@]12OC(C)(C)O[C@@H]1CC1C3C[C@H](F)C4=CC(=O)C=CC4(C)[C@@]3(F)C(O)CC12C (stereo partly specified) | / | / | 2 | i | -3 | -2 | /
Cc1ccc(C)c(N2CCN(C(=O)c3ccc4nc(-c5ccco5)c(-c5ccco5)nc4c3)CC2)c1 | -8 | 3 | / | i | 44* | 15 | -17
O=C(NCCN1CCCCCC1)C1CCN(S(=O)(=O)N2CCOCC2)CC1 | 20 | 3 | / | -5 | -3 | -8 | /
CC(C)C[C@H](NC(=O)c1nc[nH]c1C(=O)NCC(=O)OC(C)(C)C)C(=O)OCc1ccccc1 | -12 | / | 1 | 1 | 31* | -6 | 19
CCOC(=O)[C@]12CCC=C1N(Cc1ccc(Cl)cc1Cl)C(=O)[C@H](CC(=O)NCc1ccc(C)o1)C2 | / | / | 1 | / | 34* | / | -11
COc1cccc(C2C(C(C)=O)=C(C)Nc3ncnn32)c1 (stereo unspecified) | 21 | -1 | 0 | i | / | -15 | /
CCCCc1c(-c2ccccc2OC)ncn1CCc1ccccc1OC | / | / | 2 | / | -7 | / | /
O=S(=O)(NCC[C@H](O)c1ccc2c(c1)OCO2)c1ccc2c(c1)CCO2 | / | / | / | / | / | -2 | /
SMILES | VHR inh abs | 3CLpro inhibitor | TcdB GH inh | Vc quorum ag | CCHF vOTU inh-1 | PriA SSB inh | CCHF vOTU inh-2
Nc1cccc2cc(S(=O)(=O)O)ccc12 | / | / | -2 | 6 | 32* | 12 | 37*
Cn1c2ccccc2c2cc(/C=C(\NC(=O)c3ccccc3)C(=O)O)ccc21 | -4 | 4 | -2 | i | 30* | -8 | -6
c1ccc(CNCCc2c[nH]c3ccccc23)cc1 | 6 | -2 | 0 | i | -2 | 0 | /
Cc1nnc(NN=Cc2ccc(Br)cc2)n1N | / | / | / | / | / | -10 | /
O=C(COc1ccc2ccccc2c1)NNC(=O)Cc1ccccc1 | 1 | -1 | 0 | i | 9 | -13 | /
Cc1ccc2sc(N(CCCN(C)C)C(=O)c3ccc(S(=O)(=O)N4CCCCCC4)cc3)nc2c1C | / | / | 1 | -1 | 9 | 17 | /
CCOC(=O)C1CCN(C2=C(NS(=O)(=O)c3ccc(Br)cc3)C(=O)c3ccccc3C2=O)CC1 | 18 | -2 | 3 | 0 | 45* | -15 | 19
Cc1cn2nc(C(=O)N[C@H]3CCCc4ccccc43)cc2c(=O)[nH]1 | / | / | / | / | / | -15 | /
COc1ccc(CCS(=O)(=O)NC[C@H](O)c2ccc(SC)cc2)cc1 | / | / | / | / | / | -2 | /
CC1(C)CC(=O)C(C=Nc2ccc(N)cc2)=C(O)C1 | 22 | 4 | 13* | 1 | 63* | 15 | -8
O=C(NC(=S)Nc1ccccc1N1CCCC1)c1ccccc1Br | 71 | -3 | 3 | 2 | 34* | / | 30*
COc1ccc(OC)c(/C=N/Nc2nncn2/N=C/c2cc(OC)ccc2OC)c1 | -8 | 2 | / | -1 | 32* | / | -15
COc1ccccc1C(=O)Nc1ccnn1C1CCN(Cc2csc(C(C)=O)c2)CC1 | 17 | 5 | 1 | -2 | -5 | -2 | /
CCN1/C(=C2\SC(=S)N(Cc3ccccc3)C2=O)Sc2ccccc21 | 33 | 0 | 1 | 0 | 8 | 0 | /
CCOC(=O)N1CCN(C2=C(NS(=O)(=O)c3ccc(Br)cc3)C(=O)c3ccccc3C2=O)CC1 | / | / | -2 | i | 13 | / | /
COc1ccc(NC(=O)COC(=O)c2cc(SC)ccc2Cl)c(OC)c1 | 13 | -9 | / | i | 30* | -20 | -13
COC(=O)[C@]12C[C@H](CC(=O)N3CCC(c4ccccc4)CC3)C(=O)N(Cc3ccc4c(c3)OCO4)C1=C[C@H](C(C)(C)C)O[C@@H]2C | / | / | 2 | / | 30* | / | -3
COCCCn1c(N)c(C(=O)Nc2sc3c(c2C(=O)OC)CCCC3)c2nc3ccccc3nc21 | 13 | -3 | / | -15 | 35* | -3 | -23
O=C(COC(=O)c1n[nH]c2ccccc12)NC(=O)NCc1ccco1 | 10 | 0 | / | 0 | 35* | 8 | -11
O=C(O)c1ccc(N=Nc2c(O)[nH]c3ccc(Br)cc23)cc1 | / | 1 | 1 | 2 | 19 | 1 | /
Cc1nnc(N/N=C\c2ccc(-c3ccccc3[N+](=O)[O-])o2)n1N | -7 | 4 | -2 | 0 | 101* | / | 7
Cc1ccc(NC2=C/C(=N/S(=O)(=O)c3cccs3)c3ccccc3C2=O)cc1 | -10 | 0 | -1 | 0 | 98* | / | 99*
